Source: PubChem (National Center for Advancing Translational Sciences (NCATS))
An excerpt weighted towards active compounds, which were near 12% of everything screened.
G9a block: blocks human histone lysine methyltransferase G9a; Potency, µM (titrated, usually from 102 µM), without a hit: top-dose activity, negative = inhibition, most hits filed as inhibitors; AID 504332; hit rate 8.8% among 350,000; G9a H3K9 monomethylation, AlphaScreen, 2 h; Q96KQ7; also: % is scaled to controls: 0 for no effect and ±100 for the full control effect; nearly all actives have a fitted effect of over 75% in size
Target sequence (Q96KQ7 913-1193 limits assumed): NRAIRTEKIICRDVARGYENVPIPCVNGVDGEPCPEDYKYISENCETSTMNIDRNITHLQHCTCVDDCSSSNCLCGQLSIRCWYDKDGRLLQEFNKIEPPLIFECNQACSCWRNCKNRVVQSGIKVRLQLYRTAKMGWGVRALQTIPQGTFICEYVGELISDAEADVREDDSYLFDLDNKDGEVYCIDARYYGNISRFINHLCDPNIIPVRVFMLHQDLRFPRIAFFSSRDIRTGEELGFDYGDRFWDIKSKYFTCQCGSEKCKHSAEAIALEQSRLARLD
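Enzyme 20 nM + cpd, 15 min RT; add b-H3K9 pep 500 nM / SAM 20 uM; 2 h RT; anti-H3K9me1 Ab 0.5 ug/mL + SA donor / anti-rabbit acceptor beads 20 ug/mL each, 10 min; AlphaScreen read.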
JMJD2A Tudor: blocks the human JMJD2A Tudor domain | AlphaScreen JMJD2A-Tudor / H3K4me3 peptide binding | Potency, µM (highest dose often 114 µM), inactives show top-dose activity change, negative = inhibition, hits mostly inhibitors | hit rate 4.4% among 390,000 | AID 504339; also: % is scaled to controls: 0 for no effect and ±100 for the full control effect; nearly all actives have a fitted effect of over 50% in size
HP1b chromo inh: HP1-beta chromodomain-methylated histone interaction inhibition; AlphaScreen HP1-beta / biotin-H3K9me3 peptide binding; Potency, µM (top dose mostly 114 µM), for inactives: at the highest dose activity change, negative = inhibition, hits mostly inhibitors; hit rate 0.56% among 390,000; AID 540317; also: nearly all actives have a fitted effect of over 70% in size
Target sequence (P83916 whole entry, looked up): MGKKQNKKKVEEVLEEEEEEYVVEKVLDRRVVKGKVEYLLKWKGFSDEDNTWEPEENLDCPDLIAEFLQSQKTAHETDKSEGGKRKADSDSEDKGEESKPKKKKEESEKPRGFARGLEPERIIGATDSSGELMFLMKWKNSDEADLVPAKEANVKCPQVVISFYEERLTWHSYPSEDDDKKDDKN
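Compound inhibition of the preformed complex between 50 nM HP1-beta and 50 nM biotinylated H3K9me3 peptide was read by AlphaScreen. Buffer was PBS pH 7.4 with 0.01% Tween-20. Incubations ran 30 min at room temperature, with 10 ug/mL donor/acceptor beads.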
Sfp PPTase inh: blocks B. subtilis Sfp PPTase activity; Biochemical Sfp PPTase activity, qHTS; Potency, µM, for inactives: largest response in the series, negative = inhibition, usual class: inhibitors; hit rate 3.5% among 310,000; Q9F4F7;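 also: the enzyme is Sfp with the accession as filed and its product quenches rhodamine fluorescence; 0% = enzyme reaction without inhibitor and -100% = no enzyme wells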
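Fluorescence-quenching assay: 15 nM Sfp-PPTase preincubated 15 min at room temperature with compound, then 5 uM rhodamine-CoA and 12.5 uM BHQ-2-labelled YbbR peptide added. Fluorescence (ex 525/em 598 nm) read at start and after 30 min; difference gives rate.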
BAZ2B block: blocks human BAZ2B | Q9UIF8 | AlphaScreen BAZ2B-H3K14Ac peptide displacement | Potency, µM (doses to about 114 µM), without a hit: at the highest dose activity change, negative = inhibition, most hits filed as inhibitors | hit rate 4.4% among 360,000 | AID 504333; also: % is scaled to controls: 0 for no effect and ±100 for the full control effect; nearly all actives have a fitted effect of over 60% in size
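BAZ2B (50 nM) with biotin-H3(5-23)K14Ac peptide (50 nM) in PBS pH 7.4, 0.01% Tween-20, preformed 30 min, then compound 30 min at room temperature; top concentration 110uM. AlphaScreen streptavidin donor/nickel chelate acceptor beads (10 ug/mL final), 20 min dark, signal read.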
PLK1 PBD block: inhibitors of human PLK1 polo-box domain binding | Plk1 PBD binding of FITC phosphopeptide, fluorescence polarization | AID 720504 | Potency, µM, without a hit: max response, negative = inhibition, most hits filed as inhibitors | hit rate 2.8% among 360,000; also: series mostly up to about 57 µM; % is scaled to controls: 0 for no effect and ±100 for the full control effect; nearly all actives have a fitted effect of over 65% in size
Active calls of the source: *; u = inconclusive; x = not tested or not shown; [ ] = remark or other dose. Calls follow the shape of the dose curve; as a rule, active = well fitted curve in the direction sought with a large enough effect; inconclusive = small, poorly fitted or top-dose-only effect, or another doubt; inactive = no such curve, though single readings can be large; an effect the other way counts as inactive or inconclusive. Potency is read from the fitted curve at half-maximal effect.

SMILES	G9a block	JMJD2A Tudor	HP1b chromo inh	Sfp PPTase inh	BAZ2B block	PLK1 PBD block
COc1ccc(OCC(=O)N/N=C/c2cccc3cccnc23)cc1	x	79.4µM*	18.9%	x	x	-0.9%
Cc1ccc(S(=O)(=O)N2CCN(CC(=O)N/N=C\c3ccc(O)c(O)c3)CC2)cc1	39.8µM*	-13.3%	29.8%	u	-24.3%	0.8%
Cc1ccc2c(c1)c1nnc(SCC(=O)Nc3ccccc3C(F)(F)F)nc1n2CC(=O)O	-10.4%	-5.3%[57.1 µM]	39.9%	10.4%	-15.5%	-9.9%
Nc1c(C(=O)Nn2cnnc2)cc([N+](=O)[O-])cc1[N+](=O)[O-]	50.1µM*	x	x	21.8%	4.4%	x
O=C(NCCN1CCOCC1)c1ccc2c(c1)N(Cc1c(F)cccc1Cl)C(=O)c1ccccc1S2	u	-31.8%	-2.2%	-6.1%	-31.3%	-16.3%
O=C(Nc1cccc(Cl)c1Cl)c1cc(S(=O)(=O)N2CCC3(CC2)OCCO3)ccc1F	-8.9%[59 µM]	-20.5%	32.1%	x	6.7%	x
CCOC(=O)C1CCN(C(=O)CCc2nnc3ccc(N4CCC(C)CC4)nn23)CC1	-12.0%	u	u	12.6%	-3.0%	23.8µM*
COc1ccc(/C=C/C(=O)OC(C)CN2CCCCC2)cc1 (configuration not stated)	20µM*	-14.3%	25.3%	5.5%	-27.4%	0.2%
Oc1c(C(c2ccccc2Cl)N2CCCC2)ccc2cccnc12 (configuration not stated)	11.2µM*	20µM*	-35.4%	1.7%	20µM*	7.52µM*
O=C1/C(=C\c2ccc(O)c(O)c2)Oc2c1ccc(O[C@@H]1O[C@H](CO)[C@@H](O)[C@H](O)[C@H]1O)c2O	x	u	-21.0%	u	x	x
Cc1ccc(-c2ccc(C3C(C#N)=C(N)Oc4n[nH]c(C)c43)o2)cc1 (configuration not stated)	u	u	u	50.1µM*	u	u
CCN(CC)CCN(CC(=O)Nc1c(C)cc(C)cc1C)C(=O)c1ccccc1	17.3%	0.0%	21.4%	16.4%	-27.1%	-6.6%
O=[N+]([O-])c1cc(S(=O)(=O)N2CCCC2)ccc1N/N=C1/CCCc2ccccc21	4.47µM*	u	u	7.4%	3.55µM*	-4.5%
CCCCC(=O)NC(c1ccccc1Cl)c1ccc2cccnc2c1O (configuration not stated)	x	-13.6%	52.3%	7.2%	9.2%	-6.0%
CCC1=C2CC[C@H]3C(=O)N(C)C(=O)[C@H]3[C@H]2[C@@]2(C)C(=O)N(CC(=O)OC)C(=O)N2C1=O	x	x	x	8.9%	x	x
COC(=O)c1ccc(-n2cc(-c3ccc(OC)cc3)[nH]c2=S)cc1	1.12µM*	-16.0%	12.9%	-23.3%	-9.9%	6.7µM*
Cc1c(C(=O)Nc2ccc(-n3c(C)nc4ccccc4c3=O)cc2)cccc1[N+](=O)[O-]	-12.2%[59 µM]	-14.6%	11.5%	x	-7.3%	x
Cc1cc(NC(=O)c2ccccc2)sc1C	15.8µM*	-13.0%[11.4 µM]	14.5%	50.1µM*	u	u
COc1ccccc1N1CC=C(c2cccc([N+](=O)[O-])c2)NC1=O	39.8µM*	-13.7%	35.1%	-10.7%	-20.2%	-7.9%
S=c1[nH]nc(-c2ccc(Cl)cc2)n1/N=C/c1cccs1	x	-18.5%	19.4%	-10.2%	-9.7%	-19.0%
CC(C)NC(=O)c1ccc2c(=O)n(CC3CCCO3)c(=S)[nH]c2c1 (configuration not stated)	124.3%[59 µM]	u	27.2%	-17.5%	9.2%	-28.6%
O=C(Nc1ccc2ccccc2c1)[C@@H]1C[C@H]1[C@@H](NP(=O)(c1ccccc1)c1ccccc1)c1ccccc1	50.1µM*	-27.5%	22.5%	17.9%	-33.1%	-2.3%
O=C(Nc1cccc(C(=O)OCc2cc(=O)n3nc(C4CC4)sc3n2)c1)c1ccc(F)cc1	24.4%[59 µM]	-15.6%	26.5%	x	-7.8%	x
COc1ccc(N2CCN(CCCNC(=O)c3nnc(Cc4ccccc4Cl)o3)CC2)cc1	12.6µM*	50.1µM*	u	x	35.5µM*	x
Cc1cccc(-c2oc3ccccc3c2C#CCCO)c1	-15.6%	4.2%	47.2%	-1.0%	-1.5%	-3.3%
SMILES	G9a block	JMJD2A Tudor	HP1b chromo inh	Sfp PPTase inh	BAZ2B block	PLK1 PBD block
COC(=O)c1ccc(CNC(=O)C2CCC(=O)N(C3CCCCCC3)C2)cc1 (configuration not stated)	-0.4%	-9.0%	17.8%	9.1%	-2.3%	-3.3%
CCC1(c2ccc(OC)cc2)NC(=O)N(CC(=O)NC2CCCCC2C)C1=O (configuration not stated)	-4.8%[2.33 µM]	1.0%	35.0%	x	6.1%	0.7%
CCN1C(=O)c2ccccc2Sc2ccc(NC(=O)COc3ccc(Cl)cc3)cc21	7.9%[59 µM]	-5.2%	23.6%[57 µM]	x	4.5%	x
CCOc1cc(C2C(C#N)=C(N)SC(N)=C2C#N)ccc1OCCN1CCOCC1	2.51µM*	44.7µM*	u	-87.0%	-31.3%	26.7µM*
Cc1occc1C(=O)NNC(=O)Nc1ccc(Cl)c(Cl)c1	0.3%[59 µM]	50.1µM*	-7.7%	-28.0%	-3.5%	6.7µM*
CC(C)CC(=O)N1CCN(Cc2ccccc2Cl)CC1	3.8%[0.501 µM]	-100.0%	u	2.6%	50.1µM*	-4.0%
CCOC(=O)c1cc2c(=O)n3ccccc3nc2n(CCCOC)c1=NC(=O)c1c(-c2c(F)cccc2Cl)noc1C	u	-12.6%	23.2%	x	9.1%	x
c1cncc(-c2nc(NCC3COc4ccccc4O3)c3ccccc3n2)c1 (configuration not stated)	50.1µM*	21.9%[11.4 µM]	1.3%	u	-32.4%	-17.0%
CN(C)c1ccc(O)c2c1C[C@@H]1C[C@H]3C(N(C)C)C(=O)C(C(N)=O)=C(O)[C@@]3(O)C(=O)C1=C2O (some centres not stated)	-50.9%[2.33 µM]	x	x	2.2%	x	x
COc1ccc(OC)c(C(=O)COC(=O)c2cccnc2Cl)c1	1.3%	-6.6%[11.4 µM]	56.5%	4.3%	10.2%	-9.8%
C=CCn1c(C)cc(C)c(C#N)c1=O	16.2%	-14.2%	2.3%	16.3%	u	2.3%
O=C(COc1ccccc1[N+](=O)[O-])N1CCCc2ccccc21	70.8µM*	-15.4%	19.0%	-4.1%	-6.6%	-3.8%
C(=NN=C1c2ccccc2-c2ccccc21)c1ccc2c(c1)OCO2	x	20µM*	50.1µM*	x	x	-3.3%
Cc1ccc(S(=O)(=O)N(C)C)cc1NC(=O)CSc1nnc(C2CC2)n1C1CC1	11.7%[2.33 µM]	-17.1%	25.3%	x	-4.0%	-5.9%
S=c1[nH]nc(C23CC4CC(CC(C4)C2)C3)n1Cc1ccco1	-8.7%[0.0925 µM]	50.1µM*	3.8%	-13.3%	u	-6.7%
CCOC(=O)C1=C(N)Oc2ccc(Br)cc2[C@@H]1[C@@H](C#N)C(=O)OCC	x	x	x	-4.5%	x	x
COc1ccc(NC(=O)c2cc(C3CCCCN3C(=O)c3cc(C(C)(C)C)nn3C)on2)c(C)c1 (configuration not stated)	x	x	x	x	x	3.2%
CC(C)CC(C(=O)OCC(=O)c1c(N)n(C)c(=O)n(C)c1=O)N1C(=O)c2ccccc2C1=O (configuration not stated)	11.2µM*	-30.8%	18.0%	-17.0%	-28.7%	-2.3%
Cc1nc(C)c(CC(=O)N2CCc3c([nH]c4ccccc34)C2c2ccccn2)s1 (configuration not stated)	x	-35.2%	0.4%	-8.7%	u	-10.8%
c1ccc(Oc2cccc(Oc3ccccc3)n2)cc1	x	68.2%	131.2%	x	x	1.2%
Nc1nc2c(ncn2C2CC(O)C(CO)O2)c(=O)[nH]1 (configuration not stated)	x	x	x	-5.1%	x	x
CCc1nc2sc3c(=O)[nH]cnc3c2c2c1CSC(C)(C)C2	2.24µM*	-33.0%	16.1%	44.7µM*	u	26.7µM*
